The text below walks through data of PubChem BioAssay (NCATS).

Assay [1] is described as follows: Viability qHTS for spleen associated tyrosine kinase inhibitor (SYKi) drug resistant MV4-11 cells (AID 1963824). Further: nearly all actives have a fitted effect of over 35% in size. Further: potency means the concentration at half of the fitted maximal effect. To be noted: SYKi-resistant MV4-11 viability, CellTiter-Glo, 72 h; series mostly up to 45 µM. A digest of the protocol:
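SYK inhibitor-resistant MV4-11 AML cells, 500 per well, added to predispensed compounds and incubated 72 hr at 37 C, 5% CO2. Viability measured by CellTiter-Glo luminescence after 10 min at room temperature.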
A general note: qHTS replaces the single test concentration by a dilution series.

Assay [2] is described as follows: Cellular viability qHTS for adrenocortical cancer (ACC) cell line SW-13 (AID 1963989). Further: nearly all actives have a fitted effect of over 65% in size. Further: potency means the concentration at half of the fitted maximal effect.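 On activity (max response): cells grown in serum-free medium with ITS supplement; on the % scale 0 is the no-effect control and ±100 the full control effect.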 Particulars: SW-13 ACC cells viability, CellTiter-Glo, 48 h; activity (max response): hits give low values. In short, it runs like this:
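Viability was read as CellTiter-Glo luminescence after 48 h compound treatment (up to 46 uM final) of SW-13 cells grown serum-free; titration curves were fit with a four-parameter logistic model to give IC50 and efficacy.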

A short description of assay [3]: Cellular viability qHTS for adrenocortical cancer (ACC) cell line NCI-H295R (AID 1963990). Further: nearly all actives have a fitted effect of over 60% in size. Further: potency means the concentration at half of the fitted maximal effect. To be noted: CellTiter-Glo ATP luminescence, 48 h; series mostly up to 46.1 µM. In short, it runs like this:
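CellTiter-Glo ATP luminescence, read 48 h after compound addition, measured viability of NCI-H295R adrenocortical cells grown serum-free with ITS. Final concentrations spanned up to 46 uM. Data normalized to DMSO and doxorubicin, fitted for IC50 and maximal response.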

Assay [4] is described as follows: Quantitative highthroughput screen to assess conditional lethalithy of NOMO1 cells grown in RPMI1640 with untreated serum (RPMI+s) (AID 1963876). Further: nearly all actives have a fitted effect of over 35% in size. Further: potency means the concentration at half of the fitted maximal effect.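 On Viability: 100% = DMSO wells and 0% = empty wells without cells.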 To be noted: NOMO1 AML cells in RPMI+serum, CellTiter-Glo viability, 48 h; series mostly up to 45.8 µM. In short, it runs like this: (§1)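 Each medium arm—HPLM with 10% dialyzed FBS, or RPMI1640 with 5 mM glucose and 10% untreated or dialyzed FBS—was screened against an 11-point, 3-fold compound titration for 48 h at 37 °C, with CellTiter-Glo luminescence as endpoint.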
Background: Cellular ATP, detected with luciferase, serves as a proxy for viable cell number.

Assay [5] in a line: Quantitative highthroughput screen to assess conditional lethalithy of NOMO1 cells grown in RPMI1640 with dialyzed fetal bovine serum (RPMI+ds) (AID 1963877). Further: nearly all actives have a fitted effect of over 30% in size. Further: potency means the concentration at half of the fitted maximal effect.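 On Viability: 100% = DMSO control wells and 0% = empty wells.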 To be noted: NOMO1 in RPMI+dialyzed FBS viability, ATP luminescence, 48 h; series mostly up to 45.8 µM. In short, it runs like this:
as §1

Assay [6] can be described thus: Quantitative highthroughput screen to assess conditional lethalithy of NOMO1 cells grown in Human Plasma-Like Medium with dialyzed fetal bovine serum (HPLM+ds) (AID 1963878).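 Further: 100% = DMSO wells and 0% = empty wells on each plate; nearly all actives have a fitted effect of over 35% in size.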 To be noted: NOMO1 AML cells in HPLM+ds, CellTiter-Glo viability, 48 h; series mostly up to 45.8 µM. A digest of the protocol: as §1
Assay [7] in a line: Quantitative highthroughput screen to assess conditional lethalithy of P12 Ichikawa cells grown in Human Plasma-Like Medium with dialyzed fetal bovine serum (HPLM+ds) (AID 1963879). Further: nearly all actives have a fitted effect of over 35% in size. To be noted: ATP luminescence, 48 h; Potency: viability; series mostly up to 45.8 µM. A digest of the protocol:
as §1

The nature of assay [8]: Quantitative highthroughput screen to assess conditional lethalithy of P12 Ichikawa cells grown in RPMI1640 with untreated serum (RPMI+s) (AID 1963881). To be noted: ATP luminescence, 48 h; Potency: viability; series mostly up to 45.8 µM. In short, it runs like this:
as §1

The nature of assay [9]: Quantitative highthroughput screen to assess conditional lethalithy of SEM cells grown in Human Plasma-Like Medium with dialyzed fetal bovine serum (HPLM+ds) (AID 1963882). Further: nearly all actives have a fitted effect of over 35% in size. Further: potency means the concentration at half of the fitted maximal effect. Particulars: SEM B-ALL cells in HPLM+ds, CellTiter-Glo viability, 48 h; series mostly up to 45.8 µM. A digest of the protocol:
as §1

The nature of assay [10]: Quantitative highthroughput screen to assess conditional lethalithy of SEM cells grown in RPMI1640 with unreated serum (RPMI+s) (AID 1963883). To be noted: SEM B-ALL cells, CellTiter-Glo viability, 48 h; series mostly up to 45.8 µM. A digest of the protocol:
as §1

Records with an inconclusive call do not appear. Unmarked numbers belong to inactive results. Activity calls are given as the source filed them. The call rests on the fitted dose curve; in most records, active means well fitted curve in the direction sought with a large enough effect; inconclusive means small, poorly fitted or top-dose-only effect, or another doubt; inactive means no such curve, though single readings can be large; an effect the other way counts as inactive or inconclusive.

Take `CCC(CC)(CNC(=O)CCCO)c1cccc(OC)c1`: the Potency entry in assay [1] and in assay [3] was “inactive” each time. Further, in assay [2], the activity (max response) was 8.71%.

In the case of `C[C@H](Nc1ncnc2nc[nH]c12)c1nc2ccc(F)cc2c(=O)n1-c1ccccc1`, the Potency in assay [1] is 0.651 µM (active). Also, the activity (max response) in assay [2] was -19.1%. Also, in [3], the Potency entry was “inactive”.

For the compound `CCCCOC(=O)c1ccccc1C(=O)OCc1ccccc1`, the Potency in [1] is 17.2 µM (active). In addition, in assay [2], the activity (max response) was 0.138%. Further, in assay [3], the Potency entry was “inactive”.

Regarding `CC(=Cc1csc(C)n1)[C@@H]1C[C@H]2O[C@]2(C)CCC[C@H](C)[C@@H](O)[C@@H](C)C(=O)C(C)(C)[C@@H](O)CC(=O)O1`, the Potency entry in assay [4], in assay [5] and in [6] was “inactive” in each case.

With `C=CCON=C(C[C@H]1O[C@@H]2O[C@]3(C)CC[C@@H]4[C@H](C)CC[C@@H]([C@H]1C)[C@@]24OO3)[C@H]1O[C@@H]2O[C@]3(C)CC[C@H]4[C@H](C)CC[C@@H]([C@@H]1C)[C@@]24OO3`, the Potency is 0.833 µM (active) in assay [4] and 0.743 µM (active) in [5].

For the compound `Nc1nc(N)nc(NC2CC2)n1`, the Potency result in assay [1] and in assay [3] was “inactive” throughout. Further, the activity (max response) in assay [2] is -6.71%.

Take `CC(C)N(CCC(C(N)=O)(c1ccccc1)c1ccccn1)C(C)C` (stereo not drawn): the Potency result in assay [1] and in assay [3] was “inactive” in each case. In [2], the activity (max response) is 4.36%.

Take `COP(=S)(OC)Oc1ccc(Sc2ccc(OP(=S)(OC)OC)cc2)cc1`: the Potency result in assay [1] and in assay [3] was “inactive” in each case. Moreover, in assay [2], the activity (max response) was 9.16%.

With `Cc1ccc(N=CN(C)C=Nc2ccc(C)cc2C)c(C)c1`, the Potency result in [1] and in assay [3] was “inactive” each time. Also, the activity (max response) in assay [2] was 9.45%.

In the case of `O=C(O)Cc1ccccc1`, the Potency result in assay [1] and in assay [3] was “inactive” each time. In addition, in assay [2], the activity (max response) is -6.54%.

On to `COc1cc(CC(C)N)cc2c1OCO2` (stereo not drawn), for which the Potency result in assay [1] and in assay [3] was “inactive” each time. In addition, in assay [2], the activity (max response) was -21.8%.

For the compound `CN(C)C(=S)SSC(=S)N(C)C`, the Potency in assay [1] is 4.73 µM (active); in assay [3] it was 25.9 µM (active).

For the compound `CN(C)CCc1c[nH]c2cccc(OP(=O)(O)O)c12`, the Potency result in assay [1] and in assay [3] was “inactive” throughout. The activity (max response) in assay [2] was -5.41%.

Consider `CCCCCC[C@H]1C(=O)O[C@H](C)[C@H](NC(=O)c2cccc(NC=O)c2O)C(=O)O[C@@H](C)[C@@H]1OC(=O)CC(C)C`, for which, in assay [4], the Potency entry is “inactive”.

Consider `Clc1ccccc1N1CCNCC1`, for which the Potency result in assay [1] and in assay [3] was “inactive” in each case. Besides, the activity (max response) in [2] is -1.85%.

On to `C=CCOC(Cn1ccnc1)c1ccc(Cl)cc1Cl` (stereo not drawn), for which the Potency in assay [1] was 9.44 µM (active). Also, the Potency entry in assay [3] is “inactive”.

As for `O=C(O)CCCCCCNC1c2ccccc2CCc2ccccc21`, the Potency entry in assay [1] and in assay [3] was “inactive” each time.

For the compound `c1ccc2nc(N3CCNCC3)ccc2c1`, the Potency result in assay [1] and in assay [3] was “inactive” throughout. Further, in assay [2], the activity (max response) was -8.05%.

As to `CCOP(=S)(OCC)Oc1cc(C)nc(C(C)C)n1`, the Potency result in [1] and in assay [3] was “inactive” each time. The activity (max response) in [2] is 8.98%.

On to `C[N+]1(CCF)[C@@H]2CC[C@H]1CC(OC(=O)C(O)(c1ccccc1)c1ccccc1)C2` (stereo partly drawn), for which the Potency entry in assay [1] and in assay [3] was “inactive” each time. In assay [2], the activity (max response) is 9.46%.

`COc1cccc(C(=O)CCN[C@@H](C)[C@H](O)c2ccccc2)c1`: in [1], the Potency result is “inactive”. Moreover, in assay [3], the Potency is 25.9 µM (active).

On to `O=[N+]([O-])c1cc([As](=O)(O)O)ccc1O`, for which the Potency entry in assay [1] and in assay [3] was “inactive” each time. Besides, the activity (max response) in assay [2] is 2.65%.

On to `CCCCCCCCCCCCCCCC[N+](C)(C)C`, for which the Potency in assay [1] was 1.19 µM (active); in assay [2] it was 7.31 µM (active); in [3] it was 8.2 µM (active).

Turning to `c1ccc2c(c1)Sc1ccccc1N2CC1CN2CCC1CC2` (stereo not drawn), the results for the Potency in assay [1] and in assay [3] were 26.6 µM (active) and 16.4 µM (active), respectively.

For the compound `CC1=C2C[C@H]3[C@@H](CC=C4C[C@@H](O)CC[C@@]43C)[C@@H]2CC[C@]12O[C@@H]1C[C@H](C)CN[C@H]1[C@H]2C`, the Potency in assay [1] was 14.8 µM (active). Moreover, the activity (max response) in [2] is -8.25%. Moreover, the Potency entry in assay [3] was “inactive”.

Regarding `C[C@]12COC(=O)C[C@@H]1CC[C@@H]1[C@H]2CC[C@@]2(C)[C@H]1CC[C@]2(C)O`, the Potency entry in assay [5], in assay [7], in assay [8] and in [9] was “inactive” throughout.

`CC[C@H](O)C(C[C@H](C)N(C)C)(c1ccccc1)c1ccccc1`: the activity (max response) in assay [2] is -19.9%.

Take `Oc1ccc([C@H]2CNCc3c2ccc(O)c3O)cc1O`: in [2], the activity (max response) was -10.4%.

Consider `Cc1ccccc1-n1c(Cn2cnc3c(N)ncnc32)nc2cccc(C)c2c1=O`, for which the Potency entry in [7] and in assay [3] was “inactive” each time. Further, the Potency was 0.296 µM (active) in [9] and 1.18 µM (active) in assay [10]. Also, in [2], the activity (max response) is 9.58%.
